Consider 40 compounds from ChEMBL document CHEMBL3988442, “University of Dundee, Small-Polar-MMV Screening Library” (2021).

Structures are written as SMILES.

The target in the assay is AMP-activated protein kinase, AMPK (Homo sapiens) (UniProt P54646+O43741+P54619+Q9UGJ0+Q9Y478+Q13131+Q9UGI9). In words: AMP-dependent Kinase enzyme assay. An in vitro enzyme assay that detects ADP turnover that is directly proportional to AMPK activity. This uses naive AMPK that is activated during the assay with MK-8722. The arrangement: scale not given: direction of the effect not stated beside the values. As to conditions: 30 µM. It counts as functional.
As to `CCOc1cc(NC(=O)N2CCOC3(CCC3)C2)ccc1C`, the Percent Effect is -1.23%. The same measure for `O=C(CCN1CCOCC1)Nc1cccc(CNCc2ccsc2)c1`: -5.46%; for `Cc1ccccc1C(=O)NC[C@@H]1CCN(C(=O)CN2CCCC2)C[C@H]1O`: -0.0834%.

For `Nc1nc(O)cc(N2CCC(c3cc(Cc4ccccc4)n[nH]3)CC2)n1`, the Percent Effect is -82.1%. For `Cc1ccccc1S(=O)(=O)N(C)[C@@H]1CC[C@@H](n2ccnc2C)[C@@H]1O`, the Percent Effect was -13.8%. For `CC(C)Cn1ncc(C(=O)NS(=O)(=O)C2CCCC2)c1C1CC1`, the Percent Effect was 5.57%. As to `Cc1cc(C(=O)N2CC[C@@]3(O)CCN(S(C)(=O)=O)C[C@H]3C2)c(C)n1C`, the Percent Effect came to 3.49%. Regarding `COc1ncccc1C(=O)NCCn1cnc(C)cc1=O`, the Percent Effect was -2.02%.

Regarding `O=S(=O)(NCC1(c2cccs2)CCOCC1)c1cccnc1`, the Percent Effect is -2.3%.

In the case of `O=C(NC1CCCCC1)N1C[C@H]2CN(c3cnccn3)C[C@@]2(C(=O)O)C1`, the Percent Effect is 2.64%. The same measure for `O=C1NC(C(=O)NCc2cccnc2Oc2ccc(F)cc2F)CO1` (stereo not given): 5.7%. Consider `Cc1ncsc1C(=O)OCCN1CCCc2ccccc21`, for which the Percent Effect came to 8.19%. Then `COCC[C@]1(O)CCN(Cc2ccccn2)C[C@H]1C`, with 5.38%; and `Cc1cc(C)c(C#N)c(NCCSc2nncn2C)n1`, with -0.426%; and `O=C(CCn1cccn1)N1CCC(c2nnc(-c3ccsc3)o2)CC1`, with 4.17%. The same measure for `CC(C)(C)c1n[nH]cc1CNC1CCC(OCC(F)(F)F)CC1` (stereo not given): 3.73%; for `Cc1nn(C)cc1C(=O)N1CCC(C(=O)c2nc3ccccc3s2)CC1`: 20.7%. With `CCCNC(=O)c1[nH]nc(C2CC2)c1Br`, the Percent Effect came out at 2.02%. Consider `O=C(NCC(O)c1cccc(F)c1)C1CCN(C(=O)C2CCC2)CC1` (stereo not given), for which the Percent Effect is -3.62%. The same measure for `CN1CCN(C(=O)C2(S(C)(=O)=O)CCCC2)Cc2ccccc21`: -2.88%. With `CC(C)C(CNC(=O)CCn1cncn1)N1CCc2ccccc2C1` (stereo not given), the Percent Effect came out at 0.687%. Then `CSc1ncccc1C(=O)NC(C)c1cccc(N2CCOC2=O)c1` (stereo not given), with -0.0368%; and `Cc1cc(Br)ccc1C(=O)Nc1c(C(N)=O)n[nH]c1C`, with 1.52%. Regarding `Cn1cc(NC(=O)N2CCCC2c2ccccn2)ccc1=O` (stereo not given), the Percent Effect was determined as 40.9%.

`Cc1noc(CCCc2nc(C3CCOC3)no2)n1` (stereo not given): the Percent Effect was found to be 10.8%. Consider `COCC(O)CNC(=O)c1cc(COc2ccc3c(c2)CCCC3)on1` (stereo not given), for which the Percent Effect is -0.134%. Then `CC(CN1CCOC1=O)NC(=O)c1cccc2cc[nH]c12` (stereo not given), with 8.07%; and `COc1ccc(C2(C(=O)N3C[C@@H](C(=O)O)[C@H](C(C)C)C3)CC2)cc1`, with 2.55%; and `N#CC1COCCN1C(=O)c1ccc2[nH]ccc2c1` (stereo not given), with 7.92%. The same measure for `CC(C)N1CCC(CC(=O)NCc2cc(O)ncn2)CC1`: -3.46%; for `COc1ccc(OC)c(-c2cc(C(=O)NCC3(CO)CC3)n(C)n2)c1`: -3.88%. Then `Cc1nc(C)n(CCC(=O)NCC2CCCOC2)n1` (stereo not given), with 10.8%. As for `N#CCCn1cnc2c(Br)cccc2c1=O`, the Percent Effect is -5.95%. The same measure for `COc1ccc(Cn2c(Cc3c(C)n[nH]c3C)n[nH]c2=O)cc1`: -5.3%; for `Cc1ccccc1NC(=O)CCNC(=O)c1ccoc1`: -10.8%. Then `CC1CCN(CC(=O)N(C)CCc2noc(C3CC3)n2)C1=O` (stereo not given), with -1.6%; and `CC(C)(C)C(=O)N1CCCC1c1cc(CO)[nH]n1` (stereo not given), with 14.4%.

On to `Cc1cc(=O)n2nc(Oc3ccc(C#N)cc3Cl)sc2n1`, for which the Percent Effect was -3.6%. For the compound `CNC(=O)C1CCN(c2ncnc3c2CCN(C(=O)C2CC2)C3)C1` (stereo not given), the Percent Effect stood at 2.51%. Then `COCC1(C(=O)N[C@H]2CN(c3noc(C)n3)C[C@@H]2C2CC2)CCC1`, with -1.21%.
